In PubChem BioAssay AID1347418 (Sanford-Burnham Center for Chemical Genomics, 2020):
The campaign covered roughly 1,300 compounds. About 750 (58%) were called active. The list shows a part of the results. Residues, ends and D or L forms follow the SMILES beside them. *: point of attachment. Cbz = O=C(OCc1ccccc1)*

target: Sulfhydryl oxidase 1 (Homo sapiens) (UniProt O00391); experiment: QSOX1 enzyme inhibitors, primary screen, biochemical, ROS-Glo H2O2 luminescence, HTS (AID 1347418); conditions: recombinant QSOX1, ROS-Glo H2O2 luminescence; at 12.5 µM; active compounds read high; active = any value above zero
Sequence (O00391 whole entry, looked up): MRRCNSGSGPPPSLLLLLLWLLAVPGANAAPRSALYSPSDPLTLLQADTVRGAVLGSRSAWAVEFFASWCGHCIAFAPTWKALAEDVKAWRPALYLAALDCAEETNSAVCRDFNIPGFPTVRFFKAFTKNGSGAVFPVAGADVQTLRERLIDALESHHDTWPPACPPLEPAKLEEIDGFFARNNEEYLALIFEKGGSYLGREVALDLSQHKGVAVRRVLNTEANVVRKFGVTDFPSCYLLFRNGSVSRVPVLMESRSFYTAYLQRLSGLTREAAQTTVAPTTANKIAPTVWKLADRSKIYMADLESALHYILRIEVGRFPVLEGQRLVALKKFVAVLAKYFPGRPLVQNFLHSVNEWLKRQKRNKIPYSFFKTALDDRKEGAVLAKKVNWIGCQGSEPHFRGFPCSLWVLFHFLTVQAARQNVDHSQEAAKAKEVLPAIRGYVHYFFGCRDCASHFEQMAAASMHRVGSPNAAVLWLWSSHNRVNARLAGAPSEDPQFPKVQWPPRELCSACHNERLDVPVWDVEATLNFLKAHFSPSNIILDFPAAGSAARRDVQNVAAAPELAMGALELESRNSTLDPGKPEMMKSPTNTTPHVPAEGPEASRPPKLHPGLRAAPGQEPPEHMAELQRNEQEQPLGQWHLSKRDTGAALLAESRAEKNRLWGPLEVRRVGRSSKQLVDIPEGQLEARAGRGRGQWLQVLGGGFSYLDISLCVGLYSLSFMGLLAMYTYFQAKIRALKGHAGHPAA

inhibition, active:
O=C(O)CCC(=O)N1CCCC1C(=O)O (configuration not stated) 4.1%
O=c1c(O)c(-c2ccc(O)c(O)c2)oc2cc(O)cc(O)c12 33.1%
C(=C\c1ccccc1)/CN1CCN(C(c2ccccc2)c2ccccc2)CC1 4.9%
CCN(CC)C(=S)SSC(=S)N(CC)CC 14.5%
O=c1[nH]c2cc(C(F)(F)F)ccc2n1-c1cc(C(F)(F)F)ccc1O 1.4%
COc1ccccc1N1CCN(CCN(C(=O)C2CCCCC2)c2ccccn2)CC1 9.7%
COc1ccccc1N1CCN(CCCCN2C(=O)c3ccccc3C2=O)CC1 3.6%
COc1cc(/C=C(\C#N)C(=O)c2ccc(O)c(O)c2)cc(I)c1O 27.3%
CC1CN(S(=O)(=O)c2cccc3cnccc23)CCN1 (configuration not stated) 3%
NC1=NCC2c3ccccc3Cc3ccccc3N12 (configuration not stated) 1.4%
NCCCNCCSP(=O)(O)O 1.1%
O=C(O)c1ccccc1Nc1ccccc1 42.7%
CC[C@@H](C)[C@H]1O[C@]2(CC[C@@H]1C)C[C@@H]1C[C@@H](C/C=C(\C)[C@@H](O[C@H]3C[C@H](OC)[C@@H](O[C@H]4C[C@H](OC)[C@@H](O)[C@H](C)O4)[C@H](C)O3)[C@@H](C)/C=C/C=C3\CO[C@@H]4[C@H](O)C(C)=C[C@@H](C(=O)O1)[C@]34O)O2 1.1%
OCC1O[C@H]([S-])[C@@H](O)C(O)[C@@H]1O.[Au+] (some centres not stated) 2.4%
O=Nc1ccc2oc(=O)ccc2c1 16.8%
O=c1c2ccccc2nc2n1CCc1c-2[nH]c2ccccc12 5%
CCN(CC)CCn1c(=O)c(Cc2ccc(OC)cc2)nc2ccccc21 1.7%
CCCn1c(=O)c2[nH]c(C3CCCC3)nc2n(CCC)c1=O 2.3%
CC(C)NCC(O)COc1ccc(COCCOC(C)C)cc1 (configuration not stated) 3.9%
CN1CCc2cc(Cl)c(O)cc2[C@@H](c2ccccc2)C1 10.2%
COc1ccccc1N1CCN(CCN2C(=O)CC3(CCCC3)CC2=O)CC1 17.2%
COc1ccccc1N1CCN(CCCNc2cc(=O)n(C)c(=O)n2C)CC1 10.9%
CCn1ccnc1CC1COc2ccccc2O1 (configuration not stated) 0.9%
COc1cc(C(O)CO)ccc1O (configuration not stated) 4.8%
O=C1Nc2ccc(I)cc2/C1=C/c1cc(Br)c(O)c(Br)c1 1.3%
Cc1cnc(C(=O)NCCc2ccc(S(=O)(=O)NC(=O)NC3CCCCC3)cc2)cn1 5.4%
CC1=C(C(=O)O)N2C(=O)[C@@H](NC(=O)C(N)c3ccccc3)[C@H]2SC1 (some centres not stated) 2.2%
O=C(O)c1cc([N+](=O)[O-])ccc1NCCCc1ccccc1 2.3%
CN[C@H](CC(C)C)C(=O)N[C@H]1C(=O)N[C@@H](CC(N)=O)C(=O)N[C@H]2C(=O)N[C@H]3C(=O)N[C@H](C(=O)N[C@H](C(=O)O)c4cc(O)cc(O)c4-c4cc3ccc4O)[C@H](O)c3ccc(c(Cl)c3)Oc3cc2cc(c3O[C@@H]2O[C@H](CO)[C@@H](O)[C@H](O)[C@H]2O[C@H]2C[C@](C)(N)[C@H](O)[C@H](C)O2)Oc2ccc(cc2Cl)[C@H]1O 3.1%
C=CCc1ccccc1OCC(O)CNC(C)C (configuration not stated) 6.4%
Cc1ccc(S(=O)(=O)/C=C/C#N)cc1 0.7%
S=C(S)N1CCCC1 19.5%
CC[C@@H]1Cc2cc(O)ccc2C2=C1c1ccc(O)cc1C[C@H]2CC 41.5%
Cn1c(=O)[nH]c2ncn(C)c2c1=O 3%
N[C@H](C(=O)O)[C@H](Cc1ccccc1)C(=O)O 0.5%
CN(C)CCCN1c2ccccc2CCc2ccccc21 11.1%
CN1CCN(C2=Nc3ccccc3Oc3ccc(Cl)cc32)CC1 1.9%
O=C(O)/C=C/c1cnc[nH]1 1%
CCCN(CC1CC1)c1nc(C)nc(Nc2c(Cl)cc(Cl)cc2Cl)c1Cl 0.1%
NCCCCN=C(N)N 2.1%
Oc1cc2c(cc1O)CN(C(=S)NCCc1ccc(Cl)cc1)CCC2 25.5%
O=C(O)C1=CC(=C(c2ccc(O)c(C(=O)O)c2)c2ccc(O)c(C(=O)O)c2)C=CC1=O 17.4%
CC(N)=O 4.6%
Oc1cc(O)c2c(c1)O[C@H](c1ccc(O)c(O)c1)[C@@H](O)C2 12.2%
CC(=O)Oc1cc(C(C)C)c(OCCN(C)C)cc1C 0.4%
O=Nc1c(-c2c(O)[nH]c3cc(Br)ccc23)[nH]c2ccccc12 27.6%
NC(CO)C(=O)NNCc1ccc(O)c(O)c1O (configuration not stated) 25.6%
Cc1cc(NC2CCCCC2)nc(-n2nc(C)cc2C)n1 1.1%
N=C(N)SCCN 6.4%
CCCc1c(-c2ccc(O)cc2)nn(-c2ccc(O)cc2)c1-c1ccc(O)cc1 17.5%
CCC1C(=O)OCC1Cc1cncn1C (configuration not stated) 5.6%
N#C/C(=C\c1ccc(O)c(O)c1)C(=O)NCCCc1ccccc1 21%
FC(F)(F)c1ccccc1-n1ccnc1 4%
OCCN1CCN(CCCN2c3ccccc3Sc3ccc(Cl)cc32)CC1 45.4%
Cc1ccccc1/C=C/C1=NCCN1 0.5%
CN1CCC(=C2c3ccccc3CC(=O)c3sccc32)CC1 0.8%
CC1C(=O)N(C)C(=O)c2nc[nH]c21 (configuration not stated) 0.5%
CCN(CC)C(=O)c1ccc(O)c(OC)c1 6.8%

inhibition, inactive:
C[C@]12C=CC(=O)C=C1CC[C@H]1[C@@H]3C[C@@H](O)[C@](O)(C(=O)CO)[C@@]3(C)C[C@H](O)[C@@]12F -107%
CC(=O)[C@H]1CC[C@H]2[C@@H]3CCC4=CC(=O)CC[C@]4(C)[C@H]3CC[C@]12C -0.5%
CC(N)(Cc1ccc(O)cc1)C(=O)O (configuration not stated) 0%
Cn1c(=O)c2[nH]c(-c3ccc(S(=O)(=O)O)cc3)nc2n(C)c1=O -2.4%
CCCCCCC/C=C\CCCCCCCCC(=O)O -3.4%
COc1ccc(-c2cc3ncc(C)n3c(Nc3ncccc3C(N)=O)n2)cc1OC -0.2%
NC(CCCP(=O)(O)O)C(=O)O (configuration not stated) 0%
CCCCCCCCCCC(C)(C)C(=O)Nc1c(OC)cc(OC)cc1OC -1%
C1CCc2nnnn2CC1 -0.2%
Nc1nc(N)c2nc(-c3ccccc3)c(N)nc2n1 -0.8%
CC(=O)/C(C)=N/O -5.2%
O=C(O)CCC(C(=O)O)N1C(=O)c2ccccc2C1=O (configuration not stated) -1%
N=C(N)N1CCc2ccccc2C1 -3.7%
CCCCOc1cc(CC2CNC(=O)N2)ccc1OC (configuration not stated) -0.2%
COCc1nc2c([nH]1)c(=O)n(C)c(=O)n2CC(C)C -1.5%
CC1COc2c(N3CCN(C)CC3)c(F)cc3c(=O)c(C(=O)O)cn1c23 (configuration not stated) -1.5%
C[C@@H](O)[C@H]1C(=O)N2C(C(=O)O)=C(SCCN=CN)C[C@H]12 -5.2%
C=C1N=C(N=NC2=C(S(=O)(=O)[O-])[C+]=C(S(=O)(=O)[O-])[C+]=C2)[C+](COP(=O)([O-])O)C(C=O)=C1O -3.7%
CCCCCCN(CCCCCC)C(=O)Cc1c(-c2ccc(F)cc2)[nH]c2ccccc12 -2.9%
COC(=O)C1=C(C)NC(C)=C(C(=O)OC)C1c1ccccc1[N+](=O)[O-] -1.1%
CN/C(=C\[N+](=O)[O-])NCCSCc1ccc(CN(C)C)o1 -12.3%
COc1ccc(CCN(C)CCCC(C#N)(c2ccc(OC)c(OC)c2)C(C)C)cc1OC (configuration not stated) -2.4%
O=C(O)[C@@H]1C[C@H](C(=O)O)N1 -6.9%
O=c1cc(-c2ccccc2)[nH]c2nc(Cl)ccc12 -0.2%
O=C(O)CCCCCCCC(=O)O -1.7%
C=C(C)C1CC=C(C(=O)O)CC1 (configuration not stated) -1.3%
CNC(=O)[C@H]1O[C@@H](n2cnc3c(NCc4cccc(I)c4)ncnc32)C(O)[C@H]1O (some centres not stated) -1.8%
CC(C)(C)NCC(O)c1cc(O)cc(O)c1 (configuration not stated) -2%
Cn1ccc2cc3c(cc21)CCN3C(=O)Nc1cccnc1 -2.2%
Nc1nc2c(ncn2[C@@H]2O[C@H](CO)[C@@H](O)[C@@H]2O)c(=O)[nH]1 -3.6%
NC(=Nc1ccccc1)NC(=O)c1nc(Cl)c(N)nc1N -0.3%
COC(=O)C1=C(C)NC(C)=C(C(=O)OC(C)(C)CN(C)CCC(c2ccccc2)c2ccccc2)C1c1cccc([N+](=O)[O-])c1 (configuration not stated) -1.4%
C#CCN(C)CCCOc1ccc(Cl)cc1Cl -1.5%
C[C@]12CC[C@@H]3c4ccc(O)cc4C[C@@H](CCCCCCCCCS(=O)CCCC(F)(F)C(F)(F)F)[C@H]3[C@@H]1CC[C@@H]2O (some centres not stated) -4.8%
CC(C)N(CCC(=O)c1ccc2ccccc2c1)Cc1ccccc1 -1.7%
O=C(O)C1=CCCNC1 -2.5%
CCN(CC)CCOC(=O)C1(C2CCCCC2)CCCCC1 -1.9%
Nc1ncnc2c1ncn2C1CCCO1 (configuration not stated) -0.8%
Cc1c(OCC(F)(F)F)ccnc1CS(=O)c1nc2ccccc2[nH]1 (configuration not stated) -0.2%
CC(C)[C@H](NC(=O)OCc1ccccc1)C(=O)N[C@H](C=O)Cc1ccccc1 (Cbz-Val-Phe-aldehyde) -1.6%
NC(=O)C(=O)O -8.6%
CCn1cc(C(=O)O)c(=O)c2cc(F)c(N3CCNC(C)C3)c(F)c21 (configuration not stated) -1.7%
CCCCC/C=C\CC(O)/C=C/c1cccc(CC(O)CCCCO)n1 (configuration not stated) -0.7%
N=C(N)SCCc1ccc(CCSC(=N)N)cc1 -2.2%
